The values that follow come from the supplement of paper PMC3484114.

± gives the standard deviation.

The subject of this test is OVCAR-3-derived ovarian cancer stem-like cells (spheroids). In words: cell growth relative to untreated control; higher = more growth (less inhibition). Conditions: 2.29 µM; 96 h. Put shortly:
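Stem-like cells derived from OVCAR-3 spheroids were dissociated with trypsin and seeded at 50,000 cells/mL in stem cell medium in ultra-low attachment 96-well plates, then preincubated for 24 h. Each compound was added at 2.29 uM to 4 replicate wells and left for 96 h at 37°C, 5% CO2. Viability came from TOX8 resazurin fluorescence (ex 560/em 590 nm) read after 4 h. Percent growth was expressed relative to untreated wells, after blank subtraction and removal of outliers by the Grubbs test.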
Turning to `S=C1Nc2cnc3ccccc3c2SC1c1ccccc1` (centres undefined), the cell growth turned out to be 9.8 ± 3.9%.

As for `CSc1ccc(NC(=O)CCl)cc1`, the cell growth was 80.8 ± 14%.

With `O=S(=O)(O)c1cc(N=Nc2cc(S(=O)(=O)O)c3cccnc3c2O)ccc1/C=C/c1ccc(N=Nc2cc(S(=O)(=O)O)c3cccnc3c2O)cc1S(=O)(=O)O`, the cell growth came out at 93.7 ± 14%. The compound `O=C1Nc2c(Cl)cc(Cl)cc2C1=NN=Cc1ccco1` gave a cell growth of 84.3 ± 20%. As to `CN(C)[C@@H]1C(=O)C(C(N)=O)=C(O)[C@@]2(O)C(=O)C3=C(O)c4c(O)cccc4C[C@H]3C[C@@H]12`, the cell growth turned out to be 57.8 ± 20%. In the case of `O=C(C[n+]1ccc2ccccc2c1)c1ccc2ccc3ccccc3c2c1` it was 95.1 ± 31%; in that of `CC(=O)c1sc2[n+](c1C)C(=O)/C(=C\c1ccccc1Cl)S2`, 99.4 ± 17%. As to `Cn1cnc([N+](=O)[O-])c1Sc1nnc(-c2cccnc2)n1C`, the cell growth is 151 ± 61%.

As to `NC1(CCNC(=O)c2ccccc2)CCN(C(=O)c2ccccc2)CC1`, the cell growth worked out at 118 ± 19%.

`CC(=O)O[C@]1(C(C)=O)CC[C@H]2[C@@H]3C[C@H](C)C4=CC(=O)C=C[C@]4(C)[C@@]3(F)[C@@H](O)C[C@@]21C` yielded a cell growth of 130 ± 81%. Take `C(=C/c1nc2ccccc2o1)/c1ccc2c(c1)OCO2`: the cell growth came out at 94 ± 16%.

Compound `COc1ccc2c(O)c3[n+](cc2c1OC)CCc1cc2c(cc1-3)OCO2` returned a cell growth of 103 ± 14%. In turn, `CCN1CCC(O)(/C=C/c2ccc(C)cc2)C(C(=O)/C=C/c2ccc(C)cc2)C1` (centres undefined) yielded a cell growth of 98.5 ± 13%. With `Cc1ccc(S(=O)(=O)N2CCSCCSCCSCCSCC2)cc1`, the cell growth was 92.2 ± 26%. In the case of `O=C(ON=C1c2ccccc2C(Br)C(Br)c2ccccc21)c1ccccc1` (centres undefined), the cell growth stood at 107 ± 22%. `CN1CCN(CCCN2c3ccccc3Sc3ccc(C(F)(F)F)cc32)CC1` gave a cell growth of 79.1 ± 24%.

The compound `COC(=O)C1(C)CCCC2(C)c3cc(OC)ccc3C(=O)C(Br)C12` (centres undefined) registered a cell growth of 89.4 ± 39%. As for `COc1cc2c3c(c1OC)-c1cc4c(cc1CC3(C#N)N(C(=O)c1ccccc1)CC2)OCO4` (centres undefined), the cell growth was 93.1 ± 24%. Compound `COc1cc2cc(c1Cl)N(C)C(=O)C[C@H](OC(=O)[C@H](C)N(C)C(C)=O)[C@]1(C)O[C@H]1[C@H](C)[C@@H]1C[C@@](O)(NC(=O)O1)[C@H](OC)/C=C/C=C(\C)C2` gave a cell growth of 22.5 ± 4.8%.

`CN(C)/N=N/c1nc[nH]c1C(N)=O` registered a cell growth of 164 ± 14%.

For `CC(=O)NC(CC(C)C)C(=O)NC(Cc1ccccc1)C(=O)CCl` (centres undefined), the cell growth is 88.6 ± 12%. In the case of `O/N=C(\CC(O)(C(F)(F)F)C(F)(F)F)c1cccc(Cl)c1` it was 87.8 ± 16%; in that of `CC[C@@]1(O)C[C@H](O[C@H]2C[C@H](N(C)C)[C@H](O[C@H]3C[C@H](O)[C@H](O[C@H]4CCC(=O)[C@H](C)O4)[C@H](C)O3)[C@H](C)O2)c2c(cc3c(c2O)C(=O)c2c(O)cccc2C3=O)[C@@H]1C(=O)OC`, 48.2 ± 42%. Compound `CN(C)c1cccc(/C=C(\C#N)c2ccccc2)c1` registered a cell growth of 66.6 ± 7.2%. In the case of `CC(C)(C)OC(=O)NC(Cc1ccccc1)C(=O)OCN1C(=O)C2C3C=CC(C2C1=O)C1C2C(=O)N(COC(=O)C(Cc4ccccc4)NC(=O)OC(C)(C)C)C(=O)C2C31` (centres undefined) it was 109 ± 26%.

With `N#CCCN(CCC#N)c1ccc(C=Nc2ccc(F)cc2)cc1`, the cell growth came out at 101 ± 28%. Regarding `CC1(C)N=C(N)N=C(N)N1c1ccc(OCCCOc2ccccc2)c(Cl)c1`, the cell growth worked out at 43.6 ± 13%. `Cc1nc(Cl)c(C)c(Cl)n1` showed a cell growth of 88.2 ± 11%. The compound `COc1ccc2cc1Oc1ccc(cc1)CC1c3cc(c(OC)cc3CCN1C)Oc1c(OC)c(OC)cc3c1C(C2)N(C)CC3` (centres undefined) had a cell growth of 88.5 ± 18%.

`Cc1c(C(=O)C/C(=N/NC(=O)CC#N)C(N)=O)[n+](=O)c2ccccc2n1[O-]` showed a cell growth of 51.9 ± 10%. With `C=CC(=O)N1C/C(=C\c2ccc(Cl)cc2)C(=O)/C(=C/c2ccc(Cl)cc2)C1` the figure was 59.7 ± 22%; with `CC1=CC(C)(C)N=C2SC(c3ccc(N)cc3)=NN12`, 112 ± 28%; with `O=C1C=Cc2ncccc2C1=O`, 97.9 ± 16%. For the compound `CC(=O)C1=C(O)C2(O)C(=O)c3c(c(C)c4ccc(C)c(O)c4c3O)CC2C(N)C1=O` (centres undefined), the cell growth amounted to 118 ± 30%.

Regarding `CN1CCN(CCSC2Cc3cc(Cl)ccc3Sc3ccccc32)CC1` (centres undefined), the cell growth was 151 ± 26%. `CC(C)N.CC(C)N.[Cl-].[Cl-].[OH-].[OH-].[Pt]` had a cell growth of 65.4 ± 57%.

`CCn1c(O)c(C=Nc2ccccc2)s/c1=N/Nc1ncc(CC(=O)Nc2ccccc2C)s1` had a cell growth of 95.9 ± 16%.

With `Cc1ccc(CC2(OCCN(C)C)CCC(C(C)(C)C)CC2)cc1` (centres undefined), the cell growth worked out at 82.2 ± 24%. `COc1ccc2c(c1)C=C([N+](=O)[O-])C(C1OC(C)(C)OC1C1COC(C)(C)O1)O2` (centres undefined) gave a cell growth of 84.6 ± 23%.
